High-throughput results as filed in PubChem BioAssay.
AMA1 RON2 block: disrupts binding of P. falciparum AMA1 to RON2; AlphaScreen AMA1-biotinylated RON2 peptide binding; Potency, µM (top dose mostly 58.2 µM), inactives show top-dose activity change, negative = inhibition, hits mostly inhibitors; 360,000 compounds, 0.2% hits; AID 720542;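 note: 0% = vehicle wells and -100% = peptide control; nearly all actives have a fitted effect of over 45% in size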
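AMA1 (3D7) with his tag at 25 nM final met compounds first, then biotinylated RON2 peptide at 25 nM; detection used donor plus acceptor beads, 10 µg/mL apiece, read by AlphaScreen after 30 min at room temperature.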
Pf growth 96h: P. falciparum growth inhibition at 96 hour, primary screen for plastid delayed-death inhibitors | P. falciparum luciferase reporter growth, 96 h | Potency, µM (series often up to 28.7 µM), for inactives: at the highest dose activity change, negative = inhibition, most hits filed as inhibitors | 320,000 compounds, 6.9% hits | AID 504834; note: % is set by controls: 0 for no effect and ±100 for the full control effect
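P. falciparum expressing integrated firefly luciferase, in erythrocytes at 2% hematocrit, 0.05% parasitemia, incubated with compounds 96 h at 37 C, 5% CO2. Growth inhibition read as loss of luminescence; two-generation exposure targets delayed-death apicoplast inhibitors.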
Pf growth 48h: inhibits P. falciparum growth in the first generation, 48 h | 310,000 compounds, 5.9% hits | P. falciparum luciferase growth in erythrocytes, 48 h | AID 504832 | Potency, µM (top dose mostly 28.7 µM), for the others: at the top dose activity change, negative = inhibition, actives largely listed as inhibitors; note: % is set by controls: 0 for no effect and ±100 for the full control effect
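Here the parasites carry a stable luciferase gene and grow inside erythrocytes in Albumax-based RPMI medium with compound for one erythrocytic cycle. Activity is scored as loss of luminescent signal.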
SARS PLP yeast: SARS-CoV PLP inhibition in yeast | S. cerevisiae expressing SARS-CoV PLpro, growth rescue | Potency, µM (series often up to 32.9 µM), without a hit: at the top dose activity, positive = growth rescue, most hits filed as activators | 330,000 compounds, 0.19% hits | AID 485353; calls by dose curve; note: 0% is about no effect; nearly all actives have a fitted effect of over 55% in size
Active calls of the source: *; ? = inconclusive; . = no result shown. In the library only some 9.4% were active in any assay of this set; here they are far more common. Unless noted, calls come from the whole dose curve; as a rule, active = well fitted curve in the direction sought with a large enough effect; inconclusive = small, poorly fitted or top-dose-only effect, or another doubt; inactive = no such curve, though single readings can be large; an effect the other way counts as inactive or inconclusive. Potency is the fitted concentration of half-maximal effect.

SMILES | AMA1 RON2 block | Pf growth 96h | Pf growth 48h | SARS PLP yeast
O=[N+]([O-])c1cccc(/C=N/Nc2nc(C(Cl)(Cl)Cl)nc3ccccc23)c1 | 6% | ? | 1µM* | 10%
Cc1ccc2c(cnn2C(=O)CCC(=O)NCc2cccc(Cl)c2)c1 | 5% | 40% | 6% | 0%
CC(=O)Nc1ccc(C2(c3ccc(NC(C)=O)cc3)NC(=O)c3ccccc32)cc1 | 12% | 46% | 1.3µM* | 0%
CCCCc1nc2cc(C(=O)NCc3ccccn3)ccc2o1 | 91% | 12µM* | -10% | -8%
O=C(NC(=S)NC1CCCCC1)c1ccccc1 | -2% | ? | ? | 18%
CCN1CCN(c2cc(C(C)C)nc3c(-c4ccccc4)c(C)nn23)CC1 | ? | 15µM* | ? | -1%
O=C(CSc1nc2ccccc2nc1N1CCOCC1)N1CCN(c2ccccc2)CC1 | -18% | ? | 9.3µM* | 2%
CCOC(=O)N1CCN(C(=O)C(C)N(c2ccc(Oc3ccccc3)cc2)S(C)(=O)=O)CC1 (centres undefined) | -5% | ? | 12µM* | -2%
CCn1c2c(c(=N)c3c1CCC3)CCCC2 | -7% | ? | 0.52µM* | 0%
COC(=O)[C@H]1C[C@@H]1[C@H](NC(=O)[C@H]1C[C@@H]1[C@H](NC(=O)OCc1ccccc1)c1ccccc1)c1ccccc1 | 6% | 15µM* | ? | 1%
c1ccc(C2CC(c3ccccc3)C(c3ccccc3)N2)cc1 (centres undefined) | 9% | 9.3µM* | -5% | 3%
Cn1c2ccccc2c2nn(-c3ccccc3)c(=O)cc21 | 6% | 10µM* | 1% | -2%
O=C(Nc1cc(C(F)(F)F)ccc1N1CCOCC1)c1cn2ccccc2n1 | 24% | . | ? | 14%
Cn1c(SCC(N)=O)nnc1-c1ccccc1 | 10% | . | 4% | 11%
COc1ccc(/C=N/NC(=O)c2ccc(C)cc2)cc1CN1CCN(c2ccc(F)cc2)CC1 | -1% | -13% | 14% | 8%
Cc1ccc(S(=O)(=O)Nc2c(C)nc3nc(C)[nH]n3c2=O)cc1 | 0% | ? | 16% | 3%
Cn1nc(C(F)(F)F)c(/C=N/OC(=O)c2ccccc2)c1SCc1ccc(Cl)cc1 | 0% | ? | -3% | -2%
CN(Cc1cc(Br)cc(Br)c1N)C1CCCCC1 | . | 19µM* | ? | .
COc1ccc2c(COC(=O)c3cccc(S(=O)(=O)NCC(C)C)c3)cc(=O)oc2c1 | 8% | ? | 9.3µM* | 1%
COCCNC(=O)C1CCCN(C(=O)c2ccnc(Cl)c2)CC1 (centres undefined) | -1% | . | . | .
CC(=O)C1CCC2C3CC(O)C4CC(O)CCC4(C)C3CCC12C (centres undefined) | 9% | . | . | .
COc1cc(C)nc(N2CCCC(C(=O)NC3CCC(C)CC3)C2)n1 (centres undefined) | -3% | 2.9µM* | 28% | 2%
COc1ccc(C(C(O)C(=O)c2c[nH]c3ccccc23)N2CCN(c3ccc(OC)cc3)CC2)cc1 (centres undefined) | -18% | . | 13µM* | -2%
CC(C)c1ccc(S(=O)(=O)N2CCN(C(=O)n3ccnc3)CC2)cc1 | -4% | 5.2µM* | ? | -5%
O=C(O)c1ccc(CNCc2ccc(Cl)cc2Cl)cc1 | -1% | . | -3% | 4%
SMILES | AMA1 RON2 block | Pf growth 96h | Pf growth 48h | SARS PLP yeast
CCOC(=O)CSc1nc2sc3c(c2c(=O)n1-c1ccc(C)cc1)CCN(C)C3 | 0% | 2.3µM* | 4.7µM* | 0%
COc1cc(C(=O)O/N=C(\N)c2ccncc2)cc(OC)c1OC | 12% | ? | 9.3µM* | 3%
Cc1cccc(N2CCN(S(=O)(=O)c3c(C)[nH]c(C)c3C(=O)N3CCCCC3)CC2)c1C | 0% | ? | 9.3µM* | 3%
COC(=O)c1sc(-c2cccs2)cc1NC(=O)/C=C/C(=O)O | -14% | 5% | 7% | -10%
Cc1nn(-c2ccccc2)c(N2CCCC2)c1/C=N/NC(=O)c1ccccc1O | 31% | 13µM* | 8.3µM* | -4%
Cc1cc(NC(=O)c2ccc([N+](=O)[O-])cc2)no1 | -15% | ? | 61% | 4%
O=C1CCC([N+](=O)[O-])C(c2cc3c(cc2Cl)OCO3)N1 (centres undefined) | -5% | 16% | 0% | 0%
COc1ccc(-c2cc(C(F)(F)F)n3nc(C(=O)N4CCOCC4)nc3n2)cc1 | -26% | ? | -16% | 6%
COc1ccc(C(c2nnnn2CS(=O)(=O)c2ccc(C)cc2)N2CCN(c3ncccn3)CC2)cc1 (centres undefined) | -8% | ? | 9.3µM* | -23%
CN(C)CCCNC(=O)c1ccccn1 | 40% | 1% | . | 17%
Cc1cc(C)c2c(c1)[C@@H]1C=CC[C@@H]1[C@H](c1ccc(S(=O)(=O)N3CCOCC3)cc1)N2 | -9% | 8% | 10µM* | -13%
Clc1ccc(NCc2nnc3n2CCCCC3)cc1 | 1% | . | 12% | 5%
CCCCCCC(=O)Nc1nc(C)c(-c2csc(Nc3ccc(Cl)cc3)n2)s1 | 10% | 2.9µM* | 10µM* | -7%
COc1ccc(OC)c(-n2c(SCC(C)=O)nnc2-c2cccc(S(=O)(=O)N(C)C)c2)c1 | -12% | 12µM* | . | -9%
O=C(Nc1ccccc1)c1cccc(N2C(=O)C3C4CC(C(Br)C4Br)C3C2=O)c1 (centres undefined) | -4% | ? | 1.5µM* | 0%
CCN(CC)c1ccc(/C=N/N=C(c2ccccc2)c2ccccc2)c(O)c1 | ? | ? | ? | 9%
CCCCn1nnnc1C(C1CC1)N1CCC(n2c(=O)[nH]c3ccccc32)CC1 (centres undefined) | 1% | . | . | .
O=C(CS(=O)c1cccc(Cl)c1)Nc1ccccc1Cl (centres undefined) | 22% | 28% | 5% | 7%
COc1ccc(CCNc2nc3ccccc3n3nnnc23)cc1OC | 42% | 7% | . | 2%
COc1cc(OC)cc(-c2n[nH]c(=S)n2-c2cc(OC)ccc2OC)c1 | 57% | . | . | ?
CC(=O)OCCOc1nc(NC(C)C)nc(NC(C)C)n1 | 13% | ? | -5% | -9%
Cc1ccc(-c2nnc(NC3CCCCC3)c3ccccc23)cc1S(=O)(=O)N1CCN(C)CC1 | 0% | ? | . | ?
CC(C)C[C@@H](CN1CCC[C@@H]1CN1C(=O)C(=O)NC[C@@H]1Cc1ccc(O)cc1)N1C[C@H](Cc2ccc(O)cc2)N(CC2CCCCCC2)C(=O)C1=O | 3% | . | . | .
CCOc1ccc(N2C(=O)C(CC(=O)Nc3ccc(F)cc3)N(Cc3ccccn3)C2=S)cc1 (centres undefined) | 32% | ? | ? | -2%
Cc1csc(=Nc2ccccc2)n1Cc1ccco1 | -7% | -4% | 19% | -3%
COc1ccc(/C=N/N=C2\SC(CC(=O)O)C(=O)N2c2ccccc2)cc1 (centres undefined) | 12% | 1.7µM* | 10% | -15%
COC(=O)C1CCCN1S(=O)(=O)c1ccc2ccccc2c1 (centres undefined) | 51% | . | 10µM* | -1%
N#Cc1nc(Cc2cccc3ccccc23)oc1NCC1CCCO1 (centres undefined) | -11% | 7.4µM* | . | 3%
